Laboratory results taken from the supplement of paper PMC3334620.
Whole data set: some 33,000 sequences, median “E-score (-0.5 to 0.5)” near -0.021, cut for the highest 2% near 0.32. The sample as a whole holds a higher share of the highest values than the screen did.

The sequences below were run against T1, Zap1 (UniProt P47043) (assay: PBM E-score (8-mer binding enrichment) (E-score (-0.5 to 0.5)); higher = stronger / more preferred TF binding). Settings: protein concentration: 200 nM; construct: GST-full length.
T1 sequence: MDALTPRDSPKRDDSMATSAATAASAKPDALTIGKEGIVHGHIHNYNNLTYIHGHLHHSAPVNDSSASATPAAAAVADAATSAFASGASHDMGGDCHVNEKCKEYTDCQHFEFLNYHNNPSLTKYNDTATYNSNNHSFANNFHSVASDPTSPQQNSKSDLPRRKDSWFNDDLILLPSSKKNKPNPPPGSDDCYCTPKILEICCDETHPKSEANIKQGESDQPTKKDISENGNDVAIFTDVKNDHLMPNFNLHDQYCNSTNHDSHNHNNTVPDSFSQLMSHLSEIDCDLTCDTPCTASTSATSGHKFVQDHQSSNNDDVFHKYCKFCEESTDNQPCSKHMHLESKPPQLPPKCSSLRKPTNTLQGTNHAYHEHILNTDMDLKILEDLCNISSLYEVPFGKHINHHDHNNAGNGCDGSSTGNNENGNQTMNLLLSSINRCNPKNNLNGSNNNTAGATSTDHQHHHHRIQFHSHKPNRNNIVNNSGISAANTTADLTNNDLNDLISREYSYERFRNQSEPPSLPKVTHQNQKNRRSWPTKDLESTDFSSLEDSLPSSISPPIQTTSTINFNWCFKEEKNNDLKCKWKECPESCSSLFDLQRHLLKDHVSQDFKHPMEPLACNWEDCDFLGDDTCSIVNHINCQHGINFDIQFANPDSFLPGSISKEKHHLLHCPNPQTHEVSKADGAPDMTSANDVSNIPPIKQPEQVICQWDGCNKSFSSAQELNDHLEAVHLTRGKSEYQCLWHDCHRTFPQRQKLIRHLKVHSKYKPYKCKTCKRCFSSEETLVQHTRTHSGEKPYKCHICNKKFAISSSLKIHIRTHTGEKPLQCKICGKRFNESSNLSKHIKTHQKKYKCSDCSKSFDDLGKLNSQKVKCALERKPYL
Procedure: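 Universal 'all 10-mer' protein binding microarrays (Agilent AMADID 015681) probed with GST-tagged S. cerevisiae TFs (full-length or DBD) made by in vitro transcription/translation (PURExpress), about 100-200 nM. Bound TF was detected with fluorescent anti-GST. Each ungapped 8-mer (which stands for itself and its reverse complement) is scored by the PBM enrichment score (E-score), a modified Wilcoxon-Mann-Whitney statistic from -0.5 to +0.5, computed with the Universal PBM Analysis Suite. Scale: above 0.35 generally sequence-specific binding.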

Point of comparison: GAGGTAGC, “PBM E-score” value 0.0662. Against it:
- TACACAGA — lower, 0.0113
- AGACTGAC — lower, -0.202
- GAGCTATA — lower, -0.233
- ACATACGA — higher, 0.0717
- CGCGTCGC — lower, -0.204
- CTGTGGAA — lower, -0.0936
- AACCAGAT — higher, 0.142
- ACAGATCT — lower, -0.0411
- GCATAACA — lower, 0.0518
- GCATAAGC — lower, -0.0977
- ACATAACG — lower, 0.0512
- ACATAACC — higher, 0.454
- ACATAACT — higher, 0.149
- GCATAACC — higher, 0.414
- CATCTTAA — lower, -0.0359
- AAGCGGGC — lower, -0.335
- AGTGACAC — lower, -0.119
- CGTGACCA — higher, 0.35
- CTTGACCC — higher, 0.311
- AGTGACCG — higher, 0.115
- AGTGACCC — higher, 0.347
- AGTGACCA — higher, 0.247
- CGTGACGC — lower, -0.134
- CGTGACCC — higher, 0.418
- GGTGACCA — higher, 0.283
- AGACTTAG — lower, -0.306
- AGGTTAAC — higher, 0.405
- GGGTTAAA — higher, 0.443
- AGGTTAAT — higher, 0.315
- ACGTTAAG — lower, -0.0481
- AGGTTAAG — higher, 0.383
- ATGTTAAG — lower, -0.0536
- GGGTTTAA — higher, 0.242
- GGGTTAAC — higher, 0.403
- GAGTTAAC — lower, 0.00603
- CGGTTAAC — higher, 0.232
- GTGTTAAA — lower, 0.0467
- ACGTTAAC — higher, 0.0746
- CTGCCAGA — lower, -0.0969
- GGTTAGGA — higher, 0.296
- CAGTGCAA — lower, -0.0222
- CCCTAGAA — higher, 0.177
- CCGGTGTC — lower, 0.0219
- AGGTAGTA — higher, 0.337
- CGGTAGTA — higher, 0.107
- AGGTAGTG — higher, 0.268
- AAATGAAA — higher, 0.23
- ACATTCTC — lower, -0.0126
- AAATAACG — lower, 0.042
- GAATAAGC — lower, -0.182
- GAATAACA — higher, 0.181
- CAATAACA — lower, 0.0373
- GAATAACC — higher, 0.438
- CAATAACC — higher, 0.468
- AAATAACC — higher, 0.42
- AAATAACA — lower, 0.0357
- CAATAACG — higher, 0.138
- CGCGGCAG — lower, -0.049
- GCGTTGAC — lower, -0.0667
- CGCCAGCG — lower, -0.255
- GTTGCCGA — lower, -0.0812
- GTAGCAAC — lower, -0.0913
- GACAGTCA — lower, -0.217
- ACCGTTAA — higher, 0.256
- GAAGGTGA — higher, 0.116
- CAAGGTGA — higher, 0.216
- CAAGGTTA — higher, 0.466
- GAAGGTTA — higher, 0.437
- GAAGGTGC — lower, 0.0253
- CAAGGTTC — lower, 0.0224
- GTCTGGTA — higher, 0.146
- CGTCCATA — higher, 0.125
- AGCTGAGC — lower, -0.185
- ATACCCCC — higher, 0.221
- ATACCCAA — higher, 0.247
- ATACCCCA — higher, 0.383
- CTACCCCA — higher, 0.139
- GTACCCAA — higher, 0.234
- GTACCCCA — higher, 0.35
- ACTCTGCA — higher, 0.0815
- AGTTCAGG — lower, 0.0101
- ATATGACG — lower, -0.122
- GCCGAGGC — lower, -0.0423
- GACCCATA — higher, 0.259
- AACCCATT — higher, 0.276
- ACCCCATA — higher, 0.373
- AACCCATA — higher, 0.391
- CCCCCATA — lower, -0.0168
- ACCCCATG — higher, 0.255
- GTATTCAA — higher, 0.123
- AGCCACAG — lower, -0.199
- GACAGCCA — lower, -0.146
- ACGTCACT — lower, -0.246
- GCCTTACC — lower, 0.0234
- CCATAAAC — lower, 0.0419
- AACGTACT — lower, 0.0257
- AAGGTATC — higher, 0.255
- AAGGTACT — higher, 0.33
- AAGGTAGA — higher, 0.106
- GAGGTACC — higher, 0.432
- GAGGTACA — higher, 0.155
- AAGGTAGC — higher, 0.307
- AAGGTAGT — higher, 0.373
- CAGGTACA — higher, 0.101
- CAGGTACG — lower, 0.0402
- CAGGTACC — higher, 0.415
- GGATCCCC — lower, -0.152
- CGATAGAG — lower, -0.236
- GTACCTTA — higher, 0.265
- GGCATAGA — lower, -0.0663
- CGCTACGA — lower, -0.0679
- AAGGTACC — higher, 0.445
- AAGGTACA — higher, 0.223
- AAGGTACG — lower, 0.0328
- CCAGTTAG — lower, 0.00998
- CCAATAGA — lower, -0.224
- CTAGTTAA — higher, 0.144
- CGACGAAC — lower, -0.0937
- CTATAACC — higher, 0.446
- CTATAACA — lower, -0.0126
- ATATAACG — higher, 0.183
- CTATAATC — lower, -0.017
- ATATAACC — higher, 0.456
- ATATAACA — higher, 0.176
- AACCAACA — higher, 0.254
- CGGCTCGA — lower, -0.172
- ACAAAAGC — lower, -0.0458
- CAGCGCAG — lower, -0.221
- AGGGTGGA — higher, 0.163
- AGGGTGGG — higher, 0.334
- AGGGTTGG — higher, 0.333
- AGGGTTGC — higher, 0.46
- AGGGTTGA — higher, 0.271
- AGGGTTTC — higher, 0.232
- ATGGTTGG — lower, -0.0414
- CGGGTTGC — higher, 0.18
- AGGGTGGC — higher, 0.293
- TCATGCGA — lower, -0.00209
- GCTCTTGA — lower, -0.213
- CGGAGTTC — lower, 0.0089
- GTTAGGAA — higher, 0.168
- GAAGCAAC — higher, 0.106
- AACCGGTG — lower, -0.0964
- AACCGGTC — higher, 0.14
- AACCGGGG — lower, -0.00821
- AACCGGGA — higher, 0.133
- AACCGGGT — higher, 0.319
- AACCGGTT — higher, 0.348
- CGGAACTA — higher, 0.141
- CGATGCCG — lower, -0.11
- GACTTGCA — lower, -0.0829
- CGGGTTTC — higher, 0.289
- CGGGTTGA — higher, 0.24
- GGAGTTAC — higher, 0.137
- CGGGTTTA — higher, 0.205
- CGGGTTAG — higher, 0.0706
- CGGGTTAC — higher, 0.439
- CGGGTTAA — higher, 0.356
- GGGTTTAC — higher, 0.316
- GGGGTTAC — higher, 0.464
- TCACAGCA — higher, 0.124
- ACTCCTTG — lower, 0.0145
- ATGGTGAA — lower, -0.0722
- CACCACTG — lower, -0.0127
- CTACGTAG — lower, -0.0165
- TAAGTTCA — lower, 0.0427
- GGTAGACA — lower, -0.0227
- ACCCGGTC — lower, -0.0272
- TACCGGTA — higher, 0.355
- ACCCGGTA — higher, 0.329
- CCCCGGTA — higher, 0.153
- AACCGGTA — higher, 0.0841
- CACCGGTA — higher, 0.188
- ACTAGCTG — lower, -0.214
- CATAGTGC — lower, -0.16
- AGCGAATC — lower, -0.083
- CTCCAGAC — lower, -0.165
- AGAGTAAG — lower, 0.0042
- ATGGTAAT — higher, 0.239
- AGGGTAAG — higher, 0.373
- AGGGTAAA — higher, 0.235
- AGGGTAAT — higher, 0.38
- GAGAGCAC — lower, -0.00012
- CATTGGAG — lower, -0.0511
- GAAGCATC — lower, -0.258
- ACGATGCG — lower, -0.223
- ACCGTAAT — lower, 0.0558
- GTCGTAAC — higher, 0.256
- CTCGTAAG — higher, 0.215
- ACCGTAAG — higher, 0.101
- CTCGTAAC — higher, 0.327
- ACCGTAAC — higher, 0.331
- ACAAGTCC — lower, -0.0469
- GCAACTGC — lower, -0.207
- ACGAGTTA — higher, 0.0684
- ATACCTCA — higher, 0.223
- ATACCTCG — higher, 0.338
- ATACCTCC — lower, -0.0021
- CACACCTA — lower, -0.0992
- TAGACATA — higher, 0.0776
- ACAAAGGG — lower, 0.0567
- AAAAAGGG — higher, 0.243
- AAAAAGGT — higher, 0.403
- ACAAAGGC — lower, 0.0392
- ACAAAGGT — higher, 0.352
- AAAAAGGA — higher, 0.15
- CCTTTCTA — higher, 0.121
- ATCTAACC — higher, 0.226
- GGATACCA — higher, 0.17
- AGATACCA — higher, 0.137
- AAATACCT — higher, 0.128
- CGATACCC — higher, 0.275
- AGATACCG — lower, 0.0651
- GGATACCC — higher, 0.393
- CAATACCC — higher, 0.214
- AAATACCC — higher, 0.328
- AGATACCC — higher, 0.325
- ACTCATGA — lower, -0.0211
